Results filed as inconclusive are left out. Calls of active or inactive are those of the source.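 How the source made its calls, unless noted: active means binding below the plate cutoff, the plate median minus 3 SD, with a reading above zero; inconclusive means below the plate cutoff but reading exactly zero; inactive means the rest.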
What was measured:
[1] = rapamycin-like changes in RPL19A-GFP expression – cell-based, S. cerevisiae, multiplex flow cytometry, primary screen (AID 1862; in the data active means percent of DMSO control GFP below about 86%;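 further: lower values mimic rapamycin by blocking the RPL19A rise seen in DMSO cells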); conditions: S. cerevisiae RPL19A-GFP strain, flow cytometry fluorescence, 3 h; at 10 µM; stronger effect = lower value
[2] = TOR pathway GLN3 branch reporter MEP2-GFP changes – S. cerevisiae, multiplex flow cytometry, primary screen (AID 1867;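 active means GFP response, as percent of the DMSO control, above the screen-wide mean plus 3 SD, about 139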;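 further: median GFP channel fluorescence of barcode-gated MEP2-GFP cells measured by flow cytometry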); conditions: S. cerevisiae MEP2-GFP strain, 3 h, at 10 µM, stronger effect = higher value, 100% means same as DMSO wells
[3] = TOR pathway RTG branch CIT2 reporter changes – S. cerevisiae, GFP fusion, multiplex flow cytometry, primary screen (AID 1870;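 active means percent response above a set limit, the screen-wide mean plus 3 SD, cut at about 130% in these data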;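 further: barcoded CIT2-GFP strain pooled with four other GFP strains with rapamycin as positive control; median GFP fluorescence per well over plate mean of DMSO wells so 100% = DMSO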); conditions: S. cerevisiae CIT2-GFP expression, 3 h, at 10 µM, stronger effect = higher value
[4] = TOR pathway LAP4-GFP level changes – S. cerevisiae, multiplex flow cytometry, primary screen (AID 1873;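 active means GFP signal, as percent of the solvent control, above the screen mean plus 3 SD, about 149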); conditions: S. cerevisiae LAP4-GFP expression, 3 h, at 10 µM, stronger effect = higher value
[5] = yeast AGP1-GFP level changes, GLN3 branch – cell-based, multiplex flow cytometry, S. cerevisiae, primary screen (AID 1887;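 active means GFP signal above the screen-wide mean plus 3 SD, that is over about 124.5% of the solvent control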;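 further: AGP1-GFP fusion strain of S. cerevisiae within a five-strain barcoded multiplex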); conditions: 3 h, at 10 µM, stronger effect = higher value
[6] = reduced mouse 2C T cell binding to pMHC/ICAM-1 vesicles – MLPCN validation set, flow cytometry, LFA-1/ICAM-1 modulator project, pilot screen (AID 2523;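 active means response below a set limit, under 55% cells CD8-positive and vesicle-bound, and CD8 cells' 90th-percentile brightness under 279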;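 on vesicle binding response: mean PE anti-B7-1 fluorescence of CD8+ cells relative to row control; 100% = QL9-loaded vesicles with DMSO vehicle in the same plate row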); conditions: 2C mouse CD8+ T cells, at 7 µM, stronger effect = lower value; double positive events: measured here: CD8+/vesicle+ event percentage
[7] = target: Integrin beta-1 (Homo sapiens) + Integrin alpha-4 (Homo sapiens) (UniProt P13612+P05556); experiment: alpha4beta1 integrin LIBS antibody binding reduction – U937 cells, HUTS-21 mAb, flow cytometry, validation set, VLA-4 allosteric modulator project, pilot screen (AID 2674;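 active means inhibition above 50%, about 3 SD of the validation set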;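 further: antibody binding induced by the VLA-4 ligand LDV present at three times its Kd; 0% = LDV ligand with antibody and no compound and 100% = antibody without LDV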); conditions: HUTS-21 LIBS mAb binding, at 6.7 µM, stronger effect = higher value, binding induced by LDV ligand
Integrin beta-1 (Homo sapiens) + Integrin alpha-4 (Homo sapiens), sequence (P05556 whole entry, looked up): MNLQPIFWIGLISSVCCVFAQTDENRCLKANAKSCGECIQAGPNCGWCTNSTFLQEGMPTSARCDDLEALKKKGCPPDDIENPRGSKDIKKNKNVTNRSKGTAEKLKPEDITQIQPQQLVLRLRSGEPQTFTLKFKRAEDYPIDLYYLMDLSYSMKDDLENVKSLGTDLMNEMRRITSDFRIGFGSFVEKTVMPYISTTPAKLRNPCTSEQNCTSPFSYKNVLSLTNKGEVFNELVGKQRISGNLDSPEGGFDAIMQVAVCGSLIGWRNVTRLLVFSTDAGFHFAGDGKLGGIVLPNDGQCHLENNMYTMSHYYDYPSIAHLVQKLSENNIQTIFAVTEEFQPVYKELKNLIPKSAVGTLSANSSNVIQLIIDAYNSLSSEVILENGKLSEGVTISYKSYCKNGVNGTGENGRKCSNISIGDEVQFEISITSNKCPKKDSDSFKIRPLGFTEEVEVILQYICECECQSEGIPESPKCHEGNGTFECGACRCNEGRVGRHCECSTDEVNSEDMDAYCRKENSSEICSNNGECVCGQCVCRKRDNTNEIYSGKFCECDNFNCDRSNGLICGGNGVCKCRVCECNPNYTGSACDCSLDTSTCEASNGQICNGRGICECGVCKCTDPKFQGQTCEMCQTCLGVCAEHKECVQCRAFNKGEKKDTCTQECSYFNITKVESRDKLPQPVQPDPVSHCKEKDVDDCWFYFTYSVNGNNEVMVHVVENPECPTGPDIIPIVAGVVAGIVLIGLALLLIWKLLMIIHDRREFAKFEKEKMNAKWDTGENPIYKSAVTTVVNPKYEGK
Integrin beta-1 (Homo sapiens) + Integrin alpha-4 (Homo sapiens), sequence (P13612 whole entry, looked up): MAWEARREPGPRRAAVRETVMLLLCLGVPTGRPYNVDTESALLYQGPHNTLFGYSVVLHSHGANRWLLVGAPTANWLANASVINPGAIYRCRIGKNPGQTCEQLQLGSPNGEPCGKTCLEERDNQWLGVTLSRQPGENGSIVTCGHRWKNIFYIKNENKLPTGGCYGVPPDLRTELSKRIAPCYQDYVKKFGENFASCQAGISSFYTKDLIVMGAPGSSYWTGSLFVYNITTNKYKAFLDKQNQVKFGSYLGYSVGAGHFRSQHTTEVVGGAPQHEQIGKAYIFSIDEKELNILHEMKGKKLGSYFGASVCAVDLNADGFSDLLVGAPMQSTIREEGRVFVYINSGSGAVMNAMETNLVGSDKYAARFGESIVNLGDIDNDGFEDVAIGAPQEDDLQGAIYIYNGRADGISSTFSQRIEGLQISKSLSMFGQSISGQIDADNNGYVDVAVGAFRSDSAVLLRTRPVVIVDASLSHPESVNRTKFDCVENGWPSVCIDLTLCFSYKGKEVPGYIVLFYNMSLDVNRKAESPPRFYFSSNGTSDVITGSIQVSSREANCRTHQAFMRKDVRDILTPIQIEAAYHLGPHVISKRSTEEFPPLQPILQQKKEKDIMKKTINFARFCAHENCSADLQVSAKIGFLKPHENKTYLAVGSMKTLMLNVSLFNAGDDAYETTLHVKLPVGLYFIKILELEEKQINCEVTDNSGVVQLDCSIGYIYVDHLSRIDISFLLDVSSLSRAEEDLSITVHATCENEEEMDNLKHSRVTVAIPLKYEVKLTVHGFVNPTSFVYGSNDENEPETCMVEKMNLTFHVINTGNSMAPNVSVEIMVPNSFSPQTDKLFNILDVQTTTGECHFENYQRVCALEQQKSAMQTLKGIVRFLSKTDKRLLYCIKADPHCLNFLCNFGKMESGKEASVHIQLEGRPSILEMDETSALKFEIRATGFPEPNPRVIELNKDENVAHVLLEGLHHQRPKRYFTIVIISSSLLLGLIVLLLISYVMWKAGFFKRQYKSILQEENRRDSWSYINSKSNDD

[8] = calorie-restriction mimetic ROS inhibitors, yeast – validation compound set, pilot screen (AID 2706;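 active means superoxide response below 65% of plate, a cut near 3 SD across the whole screen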;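 further: yeast exposed to compound for one week at 30 degrees C before staining; 100% = mean of all compound wells on the same plate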); conditions: S. cerevisiae aging, superoxide DHE fluorescence; at 10 µM; stronger effect = lower value
[9] = target: Beta-adrenergic receptor kinase 1 (Homo sapiens) (UniProt P25098); experiment: GRK2 binders displacing RNA aptamer, biochemical, validation, human GRK2, bead flow cytometry (AID 488806;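 active means aptamer binding inhibition above 30%, about 3 SD of noise from non-fluorescent compounds; inactive means inhibition at or below 30%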); conditions: bead-bound GRK2, FAM-aptamer displacement, at 10 µM, stronger effect = higher value
Beta-adrenergic receptor kinase 1 (Homo sapiens), sequence (P25098 whole entry, looked up): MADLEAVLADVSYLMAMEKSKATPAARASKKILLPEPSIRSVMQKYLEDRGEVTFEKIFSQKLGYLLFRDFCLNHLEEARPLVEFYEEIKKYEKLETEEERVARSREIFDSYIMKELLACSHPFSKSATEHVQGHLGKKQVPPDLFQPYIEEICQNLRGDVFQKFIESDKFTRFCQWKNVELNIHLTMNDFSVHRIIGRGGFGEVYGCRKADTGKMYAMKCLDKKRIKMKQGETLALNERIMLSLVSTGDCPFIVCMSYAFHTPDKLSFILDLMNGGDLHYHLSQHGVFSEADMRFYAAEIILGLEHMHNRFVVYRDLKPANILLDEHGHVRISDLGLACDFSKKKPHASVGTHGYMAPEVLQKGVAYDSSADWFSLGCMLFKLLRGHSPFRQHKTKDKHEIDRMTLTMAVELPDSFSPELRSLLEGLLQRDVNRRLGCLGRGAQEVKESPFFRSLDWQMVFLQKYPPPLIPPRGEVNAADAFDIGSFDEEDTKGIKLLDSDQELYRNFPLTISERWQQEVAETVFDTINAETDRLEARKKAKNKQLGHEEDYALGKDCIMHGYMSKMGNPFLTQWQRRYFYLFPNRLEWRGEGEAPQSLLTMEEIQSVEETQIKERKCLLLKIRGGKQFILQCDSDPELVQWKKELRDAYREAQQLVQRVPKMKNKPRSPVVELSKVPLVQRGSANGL

[10] = target: Beta-2 adrenergic receptor (Homo sapiens) (UniProt P07550); experiment: agonist-induced loss of surface beta2AR – cell-based, FAP fluorogen, flow cytometry, validation set, pilot screen (AID 504459;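 active means percent response above 42, roughly 3 SD of non-fluorescent test compounds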;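 further: agonist-driven loss of surface beta2AR via internalization measured by FAP dye flow cytometry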); conditions: Am2.2-beta2AR cells, at 10 µM, stronger effect = higher value
Beta-2 adrenergic receptor (Homo sapiens), sequence (P07550 whole entry, looked up): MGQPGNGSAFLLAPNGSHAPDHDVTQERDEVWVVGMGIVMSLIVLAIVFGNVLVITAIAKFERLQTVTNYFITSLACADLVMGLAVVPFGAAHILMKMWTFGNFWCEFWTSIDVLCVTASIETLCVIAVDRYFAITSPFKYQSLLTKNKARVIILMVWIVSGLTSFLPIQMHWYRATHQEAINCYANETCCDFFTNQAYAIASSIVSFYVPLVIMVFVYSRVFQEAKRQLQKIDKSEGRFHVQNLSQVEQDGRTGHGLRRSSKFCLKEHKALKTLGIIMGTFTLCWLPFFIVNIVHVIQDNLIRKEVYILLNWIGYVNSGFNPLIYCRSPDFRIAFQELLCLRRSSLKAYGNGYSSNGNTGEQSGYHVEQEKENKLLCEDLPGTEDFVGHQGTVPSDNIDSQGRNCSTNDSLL

[11] = target: AP-2 complex subunit beta (Homo sapiens) (UniProt P63010); experiment: beta-arrestin/AP2 interaction blockers – biochemical, validation set, GST-AP2 beads, flow cytometry, pilot screen (AID 504541;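 active means inhibition above 54%, about 3 SD of non-fluorescent compounds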;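 further: AP2 carries R879A mutation and is captured from E. coli lysate; bead-bound FITC arrestin peptide fluorescence measuring arrestin peptide binding to AP2; 0% = DMSO wells and 100% = excess unlabeled arrestin peptide control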); conditions: FITC arrestin peptide, at 10 µM, stronger effect = higher value, AP2 beta2 appendage fragment, R879A mutant
AP-2 complex subunit beta (Homo sapiens), sequence (P63010 whole entry, looked up, the tested form may be a part, one chain of several): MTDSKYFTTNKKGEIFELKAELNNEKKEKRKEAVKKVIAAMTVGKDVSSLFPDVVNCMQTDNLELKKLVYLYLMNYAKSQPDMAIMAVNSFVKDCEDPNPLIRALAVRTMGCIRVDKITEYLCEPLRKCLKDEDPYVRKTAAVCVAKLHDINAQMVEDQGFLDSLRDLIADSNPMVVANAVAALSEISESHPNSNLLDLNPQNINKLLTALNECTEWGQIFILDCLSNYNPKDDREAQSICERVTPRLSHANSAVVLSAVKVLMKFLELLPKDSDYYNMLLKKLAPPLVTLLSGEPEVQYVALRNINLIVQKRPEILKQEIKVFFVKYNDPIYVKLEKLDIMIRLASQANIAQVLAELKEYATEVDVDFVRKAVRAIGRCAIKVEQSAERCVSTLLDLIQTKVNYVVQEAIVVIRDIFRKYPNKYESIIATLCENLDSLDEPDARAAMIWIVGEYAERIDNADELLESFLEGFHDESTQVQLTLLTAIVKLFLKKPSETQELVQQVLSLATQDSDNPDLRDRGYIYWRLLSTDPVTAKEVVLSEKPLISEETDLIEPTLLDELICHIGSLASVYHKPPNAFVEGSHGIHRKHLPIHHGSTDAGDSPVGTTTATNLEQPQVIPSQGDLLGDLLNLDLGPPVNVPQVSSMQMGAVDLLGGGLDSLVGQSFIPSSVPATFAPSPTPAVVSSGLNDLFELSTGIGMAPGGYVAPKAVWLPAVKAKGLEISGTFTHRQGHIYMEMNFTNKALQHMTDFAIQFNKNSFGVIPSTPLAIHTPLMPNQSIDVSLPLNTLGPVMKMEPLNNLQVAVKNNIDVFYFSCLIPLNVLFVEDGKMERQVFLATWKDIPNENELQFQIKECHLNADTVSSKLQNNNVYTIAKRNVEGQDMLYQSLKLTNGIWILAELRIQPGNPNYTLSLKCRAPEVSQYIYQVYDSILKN

[12] = cytosolic pH regulators acting via V-ATPase – S. cerevisiae, pHLuorin, HTS validation (AID 504600; in the data active means response above about 15%;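 further: plate controls were DMSO for no effect and reference compound for full effect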); conditions: V-ATPase proton transport, at 10 µM, stronger effect = higher value
[13] = system: anti-desmoglein-3 scFv antibody binding to human DSG3; experiment: blockers of pathogenic pemphigus antibody–desmoglein-3 binding – biochemical, validation compound set, bead-based, flow cytometry, pilot screen (AID 588368); conditions: Protein G beads, DSG3-Fc, scFv-GFP binding, at 10 µM, stronger effect = lower value;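 further: signal is the median channel fluorescence of bead-bound GFP antibody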
[14] = Nile Red efflux blockade in pump-expressing yeast – validation compound set, multiplex, phenotypic, pilot screen (AID 588506;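 active means efflux inhibition above 0.42, the validation set average plus 4 SD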;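 further: Nile Red retained in cells so higher fluorescence means more efflux inhibition; 0 = negative control wells and 1 = enniatin B 25 µM full block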); conditions: S. cerevisiae pump-expressing triplex, Nile Red efflux flow cytometry; at 10 µM; stronger effect = higher value; the pumps come from Candida albicans
[15] = target: ATP-binding cassette sub-family B member 6 (Homo sapiens) (UniProt Q9NP58); experiment: blockers of ABCB6-driven porphyrin uptake – K562-ABCB6 cells, flow cytometry, validation set, pilot screen (AID 588550;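 active means inhibition above the screen-wide mean plus 3 SD, about 51%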;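 further: 0% = DMSO wells and 100% = benzethonium chloride 70 µM positive control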); conditions: K562-ABCB6 porphyrin accumulation, 1 h, at 10 µM, stronger effect = higher value
ATP-binding cassette sub-family B member 6 (Homo sapiens), sequence (Q9NP58 whole entry, looked up): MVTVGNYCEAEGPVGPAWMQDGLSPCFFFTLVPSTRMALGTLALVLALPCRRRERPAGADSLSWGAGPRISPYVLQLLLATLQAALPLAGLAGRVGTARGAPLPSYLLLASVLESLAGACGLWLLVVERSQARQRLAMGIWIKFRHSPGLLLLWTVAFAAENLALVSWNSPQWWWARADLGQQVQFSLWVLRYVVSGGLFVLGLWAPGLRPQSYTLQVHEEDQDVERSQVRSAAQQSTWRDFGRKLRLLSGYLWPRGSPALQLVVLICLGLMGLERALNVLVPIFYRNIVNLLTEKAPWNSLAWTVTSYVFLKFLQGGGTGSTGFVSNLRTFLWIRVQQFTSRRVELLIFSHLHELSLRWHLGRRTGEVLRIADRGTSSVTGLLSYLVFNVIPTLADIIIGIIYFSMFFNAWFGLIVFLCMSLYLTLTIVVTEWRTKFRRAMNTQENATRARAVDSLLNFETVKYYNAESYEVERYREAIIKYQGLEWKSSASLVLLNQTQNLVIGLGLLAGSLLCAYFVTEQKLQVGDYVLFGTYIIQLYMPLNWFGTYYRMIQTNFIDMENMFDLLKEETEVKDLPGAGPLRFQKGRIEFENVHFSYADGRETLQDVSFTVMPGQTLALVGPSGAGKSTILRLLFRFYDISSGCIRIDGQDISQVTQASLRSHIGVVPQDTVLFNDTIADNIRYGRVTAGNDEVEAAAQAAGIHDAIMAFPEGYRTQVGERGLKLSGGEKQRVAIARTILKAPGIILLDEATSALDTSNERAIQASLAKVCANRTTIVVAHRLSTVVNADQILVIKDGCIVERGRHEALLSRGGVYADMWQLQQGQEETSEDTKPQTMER

[16] = AML differentiation inducers, ER-HoxA9 marrow cells – cell-based, GFP/MAC1 double positive, flow cytometry, validation set, primary screen (AID 588685;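 active means differentiation response of at least 50%, scaled between solvent and reference control, from cells with both markers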;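 further: compound exposure lasts four days before antibody staining and flow analysis; 0% = DMSO wells and 100% = 5 µM fulvestrant positive control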); conditions: stronger effect = higher value, normalized: vehicle 0, fulvestrant 100

COc1ccc(-c2csc(-c3cccnc3)n2)cc1C
inactive: percent of DMSO control GFP [1] 98.2% | GFP response vs DMSO [2] 111% | percent response of DMSO control [3] 91% | GFP response vs DMSO [4] 95.7% | GFP response, % of DMSO [5] 84.4% | vesicle binding response [6] 170% | inhibition [7] 0.94% | superoxide response (% of plate) [8] 102% | aptamer binding inhibition [9] 4% | response [10] 3.47% | inhibition [11] 7.91% | response [12] -1.19% | binding (% of control) [13] 102% | efflux inhibition (fraction of control) [14] 0.12 | inhibition [15] 3% | differentiation response [16] 4%
59.8%: double positive events [6]

COc1ccc(S(N)(=O)=O)cc1C(N)=O
inactive: percent of DMSO control GFP [1] 100% | GFP response vs DMSO [2] 105% | percent response of DMSO control [3] 97.8% | GFP response vs DMSO [4] 101% | GFP response, % of DMSO [5] 97% | vesicle binding response [6] 195% | inhibition [7] -0.45% | superoxide response (% of plate) [8] 106% | aptamer binding inhibition [9] 0% | response [10] 1.47% | inhibition [11] 13.4% | response [12] -1.59% | binding (% of control) [13] 91.1% | efflux inhibition (fraction of control) [14] 0.02 | inhibition [15] 11% | differentiation response [16] -4.64%
62%: double positive events [6]

CC1(C)CC(CC(=O)O)(c2ccc(Cl)cc2)CCO1 (stereo not drawn)
inactive: percent of DMSO control GFP [1] 86% | GFP response vs DMSO [2] 126% | percent response of DMSO control [3] 96.6% | GFP response vs DMSO [4] 85.3% | GFP response, % of DMSO [5] 92.8% | vesicle binding response [6] 136% | inhibition [7] -0.33% | superoxide response (% of plate) [8] 94.5% | aptamer binding inhibition [9] 3% | response [10] -2.75% | inhibition [11] -8.86% | response [12] 0.57% | binding (% of control) [13] 107% | efflux inhibition (fraction of control) [14] -0.17 | inhibition [15] 9% | differentiation response [16] -3.28%
61.2%: double positive events [6]

CC(CN1c2ccccc2Sc2ccccc21)N(C)C (stereo not drawn)
74.2%: double positive events [6]
inactive: percent of DMSO control GFP [1] 92.4% | GFP response vs DMSO [2] 117% | percent response of DMSO control [3] 111% | GFP response vs DMSO [4] 78.1% | GFP response, % of DMSO [5] 94.9% | vesicle binding response [6] 363% | inhibition [7] -2.27% | superoxide response (% of plate) [8] 84.2% | aptamer binding inhibition [9] -3% | response [10] -2.04% | inhibition [11] 1.26% | response [12] -2.78% | binding (% of control) [13] 97.2% | efflux inhibition (fraction of control) [14] -0.53 | inhibition [15] 10% | differentiation response [16] -1.64%

O=C1[C@@H]2CSCN2C(=O)CN1Cc1ccc(F)cc1
inactive: percent of DMSO control GFP [1] 107% | GFP response vs DMSO [2] 95.2% | percent response of DMSO control [3] 106% | GFP response vs DMSO [4] 82% | GFP response, % of DMSO [5] 94.8% | vesicle binding response [6] 235% | inhibition [7] -3.16% | superoxide response (% of plate) [8] 111% | aptamer binding inhibition [9] 2% | response [10] 5.93% | inhibition [11] -4.78% | response [12] -2.17% | binding (% of control) [13] 83.8% | efflux inhibition (fraction of control) [14] -0.21 | inhibition [15] 6% | differentiation response [16] -21.6%
61.3%: double positive events [6]

C[C@]12CC[C@@H]3c4ccc(O)cc4CC[C@H]3[C@@H]1C[C@@H](O)[C@@H]2O[C@@H]1O[C@H](C(=O)O)[C@@H](O)[C@H](O)[C@H]1O
61.7%: double positive events [6]
inactive: percent of DMSO control GFP [1] 90.6% | GFP response vs DMSO [2] 113% | percent response of DMSO control [3] 108% | GFP response vs DMSO [4] 77% | GFP response, % of DMSO [5] 104% | vesicle binding response [6] 249% | inhibition [7] -10% | superoxide response (% of plate) [8] 109% | aptamer binding inhibition [9] 4% | response [10] -7.17% | inhibition [11] -6.28% | response [12] -6.58% | binding (% of control) [13] 105% | efflux inhibition (fraction of control) [14] 0.12 | inhibition [15] 8% | differentiation response [16] -4.91%

O=C(NC1CCCCC1)c1cc2nc(-c3ccco3)cc(C(F)(F)F)n2n1
inactive: percent of DMSO control GFP [1] 89.5% | GFP response vs DMSO [2] 106% | percent response of DMSO control [3] 102% | GFP response vs DMSO [4] 78.7% | GFP response, % of DMSO [5] 88.2% | vesicle binding response [6] 158% | inhibition [7] -1.3% | superoxide response (% of plate) [8] 111% | aptamer binding inhibition [9] 0% | response [10] -19.4% | inhibition [11] 1.72% | response [12] 8.07% | binding (% of control) [13] 107% | efflux inhibition (fraction of control) [14] 0.09 | inhibition [15] 9% | differentiation response [16] 20.5%
43.2%: double positive events [6]

COc1ccccc1C(O)c1nccn1C (stereo not drawn)
inactive: percent of DMSO control GFP [1] 92% | GFP response vs DMSO [2] 127% | percent response of DMSO control [3] 106% | GFP response vs DMSO [4] 79.8% | GFP response, % of DMSO [5] 93.1% | vesicle binding response [6] 282% | inhibition [7] 17.1% | superoxide response (% of plate) [8] 81.3% | aptamer binding inhibition [9] 4% | response [10] -3.43% | inhibition [11] 0.35% | binding (% of control) [13] 104% | efflux inhibition (fraction of control) [14] -0.35 | inhibition [15] 11% | differentiation response [16] -7.37%
active: response [12] 24.9%
76.2%: double positive events [6]

CC(C(=O)O)c1ccc(-c2ccccc2)c(F)c1 (stereo not drawn)
66.4%: double positive events [6]
inactive: percent of DMSO control GFP [1] 94.8% | GFP response vs DMSO [2] 104% | percent response of DMSO control [3] 76.8% | GFP response vs DMSO [4] 128% | GFP response, % of DMSO [5] 84.8% | vesicle binding response [6] 1320% | inhibition [7] 1.62% | superoxide response (% of plate) [8] 106% | aptamer binding inhibition [9] -1% | response [10] -7.02% | inhibition [11] -9.46% | response [12] -1.04% | binding (% of control) [13] 103% | efflux inhibition (fraction of control) [14] 0.05 | inhibition [15] 1% | differentiation response [16] 0.24%
